Experimental data published in PubChem BioAssay AID2284138 (EPA ToxCast).
Records with an inconclusive call do not appear. Calls of active or inactive are those of the source. The calls were made as follows: active = hit-call score of the fitted dose curve at least 0.9, where 1 is the maximum; inactive = score below 0.9.

target: human ROCK1 AGC Kinase, ROCK1 (gene 6093) (UniProt Q13464); experiment: ERF_FR_ENZ_hROCK1: Eurofins (ERF) Enzymatic Radiometric [Km ATP] KinaseProfiler LeadHunter Assay for human ROCK1 AGC Kinase
Sequence (Q13464 whole entry, looked up): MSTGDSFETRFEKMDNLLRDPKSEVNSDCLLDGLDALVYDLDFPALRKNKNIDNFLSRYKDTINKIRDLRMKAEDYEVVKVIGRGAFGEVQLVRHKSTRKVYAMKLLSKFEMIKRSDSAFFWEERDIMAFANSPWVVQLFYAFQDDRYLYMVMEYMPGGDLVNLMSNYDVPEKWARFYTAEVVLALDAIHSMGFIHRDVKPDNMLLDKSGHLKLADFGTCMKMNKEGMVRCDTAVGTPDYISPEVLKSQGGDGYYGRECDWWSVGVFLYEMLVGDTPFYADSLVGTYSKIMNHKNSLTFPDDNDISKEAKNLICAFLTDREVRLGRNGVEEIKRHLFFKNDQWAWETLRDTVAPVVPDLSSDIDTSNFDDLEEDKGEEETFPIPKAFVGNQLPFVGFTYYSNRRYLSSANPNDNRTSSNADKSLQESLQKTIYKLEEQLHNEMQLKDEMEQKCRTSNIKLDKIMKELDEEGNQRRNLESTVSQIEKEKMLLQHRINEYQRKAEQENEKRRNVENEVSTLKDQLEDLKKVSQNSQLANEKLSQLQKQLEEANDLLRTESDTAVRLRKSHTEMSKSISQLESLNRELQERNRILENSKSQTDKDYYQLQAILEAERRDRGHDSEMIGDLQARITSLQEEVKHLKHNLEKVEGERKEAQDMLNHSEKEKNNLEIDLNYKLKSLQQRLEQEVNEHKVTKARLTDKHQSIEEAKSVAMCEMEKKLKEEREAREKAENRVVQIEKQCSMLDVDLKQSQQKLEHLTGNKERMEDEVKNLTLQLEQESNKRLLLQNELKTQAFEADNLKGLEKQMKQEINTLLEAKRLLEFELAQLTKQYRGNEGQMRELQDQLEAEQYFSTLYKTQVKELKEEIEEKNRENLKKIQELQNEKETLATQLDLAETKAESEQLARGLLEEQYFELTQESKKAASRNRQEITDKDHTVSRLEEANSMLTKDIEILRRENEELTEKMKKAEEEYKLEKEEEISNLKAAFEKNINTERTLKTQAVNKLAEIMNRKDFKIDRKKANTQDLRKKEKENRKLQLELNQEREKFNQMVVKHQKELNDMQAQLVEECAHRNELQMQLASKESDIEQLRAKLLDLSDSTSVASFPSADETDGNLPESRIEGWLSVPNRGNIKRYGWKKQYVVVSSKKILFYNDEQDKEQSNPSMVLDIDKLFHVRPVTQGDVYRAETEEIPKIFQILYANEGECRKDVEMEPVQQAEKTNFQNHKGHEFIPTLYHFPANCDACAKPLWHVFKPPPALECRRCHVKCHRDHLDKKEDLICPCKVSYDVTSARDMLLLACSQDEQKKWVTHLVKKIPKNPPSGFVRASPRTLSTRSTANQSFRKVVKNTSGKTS
Description: ERF_FR_ENZ_hROCK1 is a biochemical, single-readout assay that uses extracted gene-proteins in a cell-free assay. Measurements were taken 0.33 hour after chemical dosing in a 96-well plate. See ROCK1 Human AGC Kinase Enzymatic LANCE Assay [Km ATP], Cerep.ERF_FR_ENZ_hROCK1 is an assay component calculated from the ERF_FR_ENZ_hROCK1 assay. It is designed to measure enzyme activity using a type of enzyme reporter as detected by fluorescence intensity with LANCE technology.Data from the assay component ERF_FR_ENZ_hROCK1 was analyzed at the assay endpoint, ERF_FR_ENZ_hROCK1, in the positive analysis fitting direction relative to DMSO as the negative control and baseline of activity. Using a type of enzyme reporter, loss-of-signal activity can be used to understand changes in enzymatic activity as they relate to gene ROCK1. To generalize the intended target to other relatable targets, this assay endpoint is annotated to the kinase intended target family, where the subfamily is serine/threonine kinase.
ROCK-I (h) is incubated with 8 mM MOPS pH 7.0, 0.2 mM EDTA, 30 uM […], 10 mM MgAcetate and [gamma-33P]-ATP (specific activity and concentration as required). The reaction is initiated by the addition of the Mg/ATP mix. After incubation for 40 minutes at room temperature, the reaction is stopped by the addition of phosphoric acid to a concentration of 0.5%. […]

Compound	outcome
COc1cc(CCC(=O)CC(=O)CCc2ccc(O)c(OC)c2)ccc1O	inactive
O=C(/C=C/c1ccc(O)cc1)CC(=O)/C=C/c1ccc(O)cc1	inactive
